Measured values published in PubChem BioAssay (NCI).
“And” between values parts separate entries of the source, which are not always exact repeats. Equal entries are not always repeated. About 79,000 compounds went through this panel and 15% of them were active in at least one assay; those are over-represented in the sample as a whole. The source holds several records for some structures; these can differ, active in one and inactive in another. The source made the active and inactive calls. No stated cut-off is given here; in the data, active means growth inhibition above about 70%; inactive means the rest.

Legend:
[1] = NCI Yeast Anticancer Drug Screen. Data for the rad50 strain (AID 155);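 further: 0% = growth of vehicle-only cultures of the same strain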; conditions: S. cerevisiae rad50 strain growth inhibition, stronger effect = higher value
Procedure, shortened: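 Yeast carrying a defined DNA repair defect were exposed to test compounds, and growth was compared with vehicle-treated controls to give percent inhibition.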

[2] = NCI Yeast Anticancer Drug Screen. Data for the mec2-1 strain (AID 157); conditions: S. cerevisiae mec2-1 strain, stronger effect = higher value
Procedure, shortened: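 Using mec2-1 yeast: add compound, measure growth, express inhibition versus vehicle-treated cultures.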

[3] = NCI Yeast Anticancer Drug Screen. Data for the sgs1 mgt1 strain (AID 161);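 further: 0% = growth of cultures given vehicle only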; conditions: S. cerevisiae sgs1 mgt1 strain, stronger effect = higher value
Procedure, shortened: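 Yeast cells carrying a defined DNA-repair defect were exposed to test compounds. Growth inhibition was measured relative to vehicle-treated controls.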

[4] = NCI Yeast Anticancer Drug Screen. Data for the cln2 rad14 strain (AID 165);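 further: 0% = growth equal to vehicle treated cultures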; conditions: S. cerevisiae cln2 rad14 strain, stronger effect = higher value
Procedure, shortened: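 Yeast strain cln2 rad14, bearing defects in cell cycle control and DNA repair, serves as the test system; values reflect growth inhibition compared with vehicle.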

[5] = NCI Yeast Anticancer Drug Screen. Data for the bub3 strain (AID 167); conditions: S. cerevisiae bub3 mutant strain, stronger effect = higher value
Procedure, shortened: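 Compounds were applied to a genetically altered yeast strain carrying a cell-cycle control defect. Growth inhibition was scored against vehicle-treated controls.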

[6] = NCI Yeast Anticancer Drug Screen. Data for the mlh1 rad18 strain (AID 175); conditions: S. cerevisiae mlh1 rad18 strain growth inhibition, stronger effect = higher value
Procedure, shortened: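 Steps: expose repair-defective yeast to compound; measure growth; express inhibition against vehicle-treated controls.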

[7] = at 5.0 µM (retest, dose inferred, filed as 0.5)
[8] = at 50.0 µM (retest, dose inferred, filed as 5.0)

Measured: growth inhibition

O=C(CON1C(=O)c2ccccc2C1=O)c1ccccc1
inactive: [1]; [7] -3% | [1]; [8] 19% | [2]; [7] 8% | [2]; [8] 29% | [2]; at 50.0 µM 52% | [3]; [7] 6% | [3]; [8] 21% | [3]; at 50.0 µM 55.1% | [4]; [7] -5% | [4]; [8] -8% | [4]; at 50.0 µM -3.15% | [5]; [7] -7% | [5]; [8] 32% | [6]; [7] -16% | [6]; [8] 18%
active: [1]; at 50.0 µM 91.2% | [5]; at 50.0 µM 80.5% | [6]; at 50.0 µM 76.2%

Nc1ccc2c(n1)NCC/C2=N\Nc1ccccc1
active: [1]; [8] 72% | [1]; at 50.0 µM 90.5% | [2]; at 50.0 µM 78.3% | [3]; at 50.0 µM 79% | [5]; [8] 91% | [5]; at 50.0 µM 87.8% | [6]; [8] 92% | [6]; at 50.0 µM 98%
inactive: [1]; [7] 1% | [2]; [7] -2% | [2]; [8] 60% | [3]; [7] -4% | [3]; [8] 69% | [4]; [7] -2% | [4]; [8] 23% | [4]; at 50.0 µM 60.9% | [5]; [7] -5% | [6]; [7] 0%

COC1CC2CCC(C)[C@](O)(O2)C(=O)C(=O)N2CCCCC2C(=O)OC(C(C)CC2CCC(O)C(OC)C2)CC(=O)C(C)C=C(C)C(OC(=O)CN(C)C)C(OC)C(=O)C(C)CC(C)/C=C/C=C/C=C\1C (stereo not given in full)
active: [1]; [8] 97% | [1]; at 50.0 µM 89% | [2]; [8] 97% | [2]; at 50.0 µM 92.5% | [3]; [7] 97% | [3]; [8] 96% | [3]; at 50.0 µM 92% | [4]; [7] 95% | [4]; [8] 94% | [4]; at 50.0 µM 85.4% | [5]; [8] 98% | [5]; at 50.0 µM 91.7% | [6]; [7] 97% | [6]; [8] 96% | [6]; at 50.0 µM 89.8%
inactive: [1]; [7] 37% | [2]; [7] 46% | [5]; [7] 50%

COC1/C=C\C=C(/C)C(=O)Nc2cc3nc4ccc(Br)cc4oc-3c(c2=O)CC(C)CC(OC)C(O)C(C)/C=C(\C)C1OC(N)=O (stereo not given)
active: [1]; [8] 97% | [1]; at 50.0 µM 89.2% | [2]; [8] 98% | [2]; at 50.0 µM 90.9% | [3]; [7] 96% | [3]; [8] 98% | [3]; at 50.0 µM 91.5% | [4]; [7] 85% | [4]; [8] 92% | [4]; at 50.0 µM 89% | [5]; [7] 94% | [5]; [8] 97% | [5]; at 50.0 µM 90.7% | [6]; [8] 98% | [6]; at 50.0 µM 88.1%
inactive: [1]; [7] 44% | [2]; [7] 57% | [6]; [7] 57%

ON=C(Cc1ccccc1)Cc1ccccc1
inactive: [1]; [7] 7% | [1]; [8] -7% | [1]; at 50.0 µM 20.4% and 1.3% | [2]; [7] -4% | [2]; [8] -8% | [2]; at 50.0 µM 5.7% and -6.9% | [3]; [7] 1% | [3]; [8] 34% | [4]; [7] 2% | [4]; [8] -8% | [4]; at 50.0 µM 46.2% and -4.6% | [5]; [7] -83% | [5]; [8] -3% | [5]; at 50.0 µM -2.8% and 17.2% | [6]; [7] 1% | [6]; [8] 9% | [6]; at 50.0 µM 61.8% and 27.9%
23.2% (inactive) and 82.5% (active): [3]; at 50.0 µM

COc1cc2c(cc1O)C1CN(C2)Cc2cc(OC)c(O)cc21
inactive: [1]; [7] -5% | [1]; [8] 67% | [1]; at 50.0 µM 51.4% | [2]; [7] -3% | [2]; at 50.0 µM 35% | [3]; [7] -11% | [3]; at 50.0 µM 30.3% | [4]; [7] 2% | [5]; [7] -2% | [5]; [8] 69% | [5]; at 50.0 µM 33.7% | [6]; [7] 14%
active: [2]; [8] 78% | [3]; [8] 76% | [4]; [8] 75% | [4]; at 50.0 µM 79.2% | [6]; [8] 80% | [6]; at 50.0 µM 74.3%

COc1ccc2[nH]c3c(C)c4ccncc4c(C)c3c2c1
inactive: [2]; [7] 40% | [3]; [7] 39% | [4]; [7] 21% | [5]; [7] 30% | [6]; [7] 55%
active: [1]; [7] 95% | [1]; [8] 99% | [1]; at 50.0 µM 92.6% and 99% | [2]; [8] 99% | [2]; at 50.0 µM 93.7% and 99.5% | [3]; [8] 99% | [3]; at 50.0 µM 93.2% and 99.4% | [4]; [8] 99% | [4]; at 50.0 µM 91.8% and 99% | [5]; [8] 99% | [5]; at 50.0 µM 92.7% and 99.3% | [6]; [8] 99% | [6]; at 50.0 µM 92.8% and 99.4%

CSCCC(NS(=O)(=O)Cc1ccccc1)C(=O)NNc1ccccc1 (stereo not given)
46.6% (inactive) and 73.8% (active): [5]; at 50.0 µM
79% (active) and 65% (inactive): [6]; [8]
42% (inactive) and 93% (active): [5]; [8]
44% (inactive) and 71% (active): [1]; [8]
active: [6]; at 50.0 µM 76.9% and 76.8%
72% (active) and 51.2% (inactive): [1]; at 50.0 µM
inactive: [1]; [7] -4% and 18% | [2]; [7] 0% and 2% | [2]; [8] 30% and 34% | [2]; at 50.0 µM 30.7% and 41.2% | [3]; [7] -12% and 10% | [3]; [8] 65% and 58% | [3]; at 50.0 µM 55.9% and 63.3% | [4]; [7] 14% and 5% | [4]; [8] 44% and 60% | [4]; at 50.0 µM 56.4% and 40.1% | [5]; [7] 2% and 16% | [6]; [7] 33% and 18%

Cn1c(N)nc(=O)c2[nH]cnc21
active: [4]; at 50.0 µM 86.8%
inactive: [1]; [7] -1% | [1]; [8] -1% | [1]; at 50.0 µM -4.3% | [2]; [7] -1% | [2]; [8] -2% | [2]; at 50.0 µM 11.8% | [3]; [7] -3% | [3]; [8] -4% | [3]; at 50.0 µM 6.9% | [4]; [7] 2% | [4]; [8] -3% | [5]; [7] 1% | [5]; [8] -3% | [5]; at 50.0 µM -9.25% | [6]; [7] -3% | [6]; [8] 0% | [6]; at 50.0 µM -17.2%

O=C1NC(=O)c2cc([N+](=O)[O-])ccc21
inactive: [1]; [7] -9% | [1]; [8] 12% | [1]; at 50.0 µM 6.65% and 0.9% | [2]; [7] 0% | [2]; [8] 4% | [2]; at 50.0 µM -21.9% and 3.5% | [3]; [7] -2% | [3]; [8] 8% | [3]; at 50.0 µM 5.35% and 17% | [4]; [7] -5% | [4]; [8] -5% | [4]; at 50.0 µM -1.95% and 55% | [5]; [7] 0% | [5]; [8] 13% | [5]; at 50.0 µM -0.35% and 34.4% | [6]; [7] -4% | [6]; [8] 12% | [6]; at 50.0 µM 11.3% and -14.6%

CC1(C)OC2C(O)C(O)C3OC(C)(C)OC3C2O1 (stereo not given)
inactive: [1]; [7] -20% | [1]; [8] 6% | [1]; at 50.0 µM 6% and 7.9% | [2]; [7] -13% | [2]; [8] 2% | [2]; at 50.0 µM 9.35% and -8.1% | [3]; [7] -6% | [3]; [8] 2% | [3]; at 50.0 µM 14.4% and 6.4% | [4]; [7] -1% | [4]; [8] 0% | [5]; [7] 2% | [5]; [8] 2% | [5]; at 50.0 µM 61% and 15.4% | [6]; [7] 25% | [6]; [8] 15% | [6]; at 50.0 µM 44% and 9.25%
74.1% (active) and -2.4% (inactive): [4]; at 50.0 µM

N#CC(=C1C=CC(=NOC(=O)Nc2cccc3ccccc23)C=C1)c1ccccc1
inactive: [1]; [7] 44% | [2]; [7] 35% | [3]; [7] 51% | [4]; [7] 10% | [5]; [7] 62% | [6]; [7] 30%
active: [1]; [8] 99% | [1]; at 50.0 µM 97.8% | [2]; [8] 99% | [2]; at 50.0 µM 97.7% | [3]; [8] 100% | [3]; at 50.0 µM 98.5% | [4]; [8] 99% | [4]; at 50.0 µM 97.7% | [5]; [8] 99% | [5]; at 50.0 µM 98.3% | [6]; [8] 99% | [6]; at 50.0 µM 97.5%

O=Cc1cc(Br)ccc1O
active: [1]; [8] 97% and 85% | [1]; at 50.0 µM 88.7% and 95.2% | [2]; [8] 73% and 77% | [2]; at 50.0 µM 92.5% and 98% | [3]; at 50.0 µM 95.9% and 96.3% | [5]; [8] 97% and 88% | [5]; at 50.0 µM 91.7% and 97.5% | [6]; [8] 94% and 93% | [6]; at 50.0 µM 97% and 99%
inactive: [1]; [7] 21% and 9% | [2]; [7] 7% and 4% | [3]; [7] 10% and 4% | [4]; [7] 8% and -3% | [4]; [8] 61% and 30% | [4]; at 50.0 µM 48.2% and 69% | [5]; [7] 6% and -4% | [6]; [7] 17% and 11%
73% (active) and 68% (inactive): [3]; [8]

CC(=O)[O-].[O-]c1c(Cl)cc(Cl)cc1/C=N/Nc1ccccn1.[Zn+2]
active: [1]; [8] 93% | [1]; at 50.0 µM 96.5% | [2]; [8] 96% | [2]; at 50.0 µM 87.8% | [3]; [8] 96% | [3]; at 50.0 µM 98.1% | [4]; [8] 93% | [4]; at 50.0 µM 95.5% | [5]; [8] 96% | [6]; [8] 93% | [6]; at 50.0 µM 97%
inactive: [1]; [7] 5% | [2]; [7] 16% | [3]; [7] 4% | [4]; [7] -1% | [5]; [7] -4% | [5]; at 50.0 µM 37.2% | [6]; [7] 3%

CC(=O)OCC(=O)[C@H]1CC[C@H]2[C@@H]3CC=C4C[C@@H](O)CC[C@]4(C)[C@H]3CC[C@]12C
active: [1]; [8] 91% | [1]; at 50.0 µM 89.8% | [2]; [8] 91% | [3]; [8] 94% | [4]; [8] 95% | [5]; [8] 91% | [6]; [8] 95% | [6]; at 50.0 µM 81.1%
inactive: [1]; [7] 54% | [2]; [7] 33% | [2]; at 50.0 µM -5.65% | [3]; [7] 60% | [3]; at 50.0 µM 48.5% | [4]; [7] 18% | [4]; at 50.0 µM 55.8% | [5]; [7] 23% | [5]; at 50.0 µM -17.4% | [6]; [7] 65%
